Screens (PubChem BioAssay)
Only some compounds are listed: those with a hit (about 14% of all), similar ones and a draw of the others.
Giardia FBPA inh: inhibitors of Giardia lamblia fructose-1,6-bisphosphate aldolase; A8B2U2; purified Giardia FBPA; Potency, µM (doses to about 59.6 µM), most hits filed as inhibitors; 290,000 compounds, 0.71% hits; also: nearly all actives have a fitted effect of over 55% in size
Target sequence (A8B2U2 whole entry, looked up): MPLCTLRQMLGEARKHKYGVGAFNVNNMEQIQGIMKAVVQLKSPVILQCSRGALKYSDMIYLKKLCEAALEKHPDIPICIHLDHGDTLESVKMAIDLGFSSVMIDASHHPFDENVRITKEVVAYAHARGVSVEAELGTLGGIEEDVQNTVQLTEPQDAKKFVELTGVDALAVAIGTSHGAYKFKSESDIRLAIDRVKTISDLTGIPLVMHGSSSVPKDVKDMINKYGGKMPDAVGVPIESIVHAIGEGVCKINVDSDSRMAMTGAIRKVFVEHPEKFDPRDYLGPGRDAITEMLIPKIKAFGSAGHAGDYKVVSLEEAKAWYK
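Giardia FBPA (40 nM reagent) was preincubated 10 min at RT with compound (up to 57.5 uM final), then substrate plus GAPDH/TPI/NAD/arsenate coupling system with diaphorase/resazurin was added; resorufin fluorescence (525/598 nm) was read after 20 min.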
Pf growth 48h: P. falciparum growth inhibition at 48 hours (one generation); P. falciparum luciferase growth in erythrocytes, 48 h; Potency, µM (highest dose often 28.7 µM), actives largely listed as inhibitors; 310,000 compounds, 5.9% hits
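Read-out is firefly luciferase luminescence from an integrated reporter in P. falciparum, so falling signal marks reduced parasite growth. Infected erythrocytes were at 2% hematocrit and 0.1% parasitemia (final) in Albumax-supplemented RPMI 1640.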
HCMV antiviral: blocks human cytomegalovirus replication; 410,000 compounds, 4.5% hits; activity change, negative = inhibition, % at 57.5 µM; HFF cells, HCMV-luciferase reporter, 72 h; hits give low values; in the data active = activity change below about -60%; inconclusive = no clear call, values can overlap the other calls; inactive = above about -39%
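Inhibition of viral replication was scored as loss of reporter luminescence in HFFs infected with HCMV-luciferase (MOI 1 PFU/cell) for 72 h; compounds tested at 2 doses, normalized to buffer and Salinomycin controls.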
Pf growth 96h: P. falciparum growth inhibition at 96 hour, primary screen for plastid delayed-death inhibitors; P. falciparum luciferase reporter growth, 96 h; 320,000 compounds, 6.9% hits; AID 504834; Potency, µM (titrated, usually from 28.7 µM), actives largely listed as inhibitors
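Readout is luminescence from an integrated firefly luciferase in P. falciparum. Red cells, 2% hematocrit and 0.05% parasitemia final, were cultured with compound through two parasite generations (96 hours) at 37 C, 5% CO2.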
Sm TGR block: S. mansoni TGR enzyme inhibition; Q962Y6; purified TGR, DTNB reduction, TNB absorbance 405 nm; Potency, µM (doses to about 114 µM), actives largely listed as inhibitors; 360,000 compounds, 3% hits; also: nearly all actives have a fitted effect of over 60% in size
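First, TGR (20 nM dispensed) and NADPH were mixed with compound. Second, a 15 min room-temperature incubation followed. Third, further NADPH and then DTNB were added to start the reaction. Finally, TNB absorbance was monitored kinetically.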
Each line names hits and unclear results; the compound was inactive in the other large screens. Unless noted, calls follow the shape of the dose curve; as a rule, active = well fitted curve in the direction sought with a large enough effect; inconclusive = small, poorly fitted or top-dose-only effect, or another doubt; inactive = no such curve, though single readings can be large; an effect the other way counts as inactive or inconclusive.

COc1cc(OC)cc(C(=O)N(CCCN2C(=O)c3cccc4cccc(c34)C2=O)c2cccc(OC)c2)c1	Pf growth 48h 9.3µM
CCCC(=O)Nc1nnc(SCc2cc(=O)c3cc(C)ccc3[nH]2)s1	none (no result: Giardia FBPA inh, Pf growth 48h, Pf growth 96h)
CCN(CC)c1ccc2c(c1)OC(N)=C(C#N)C2c1cccnc1 (centres undefined)	Pf growth 48h inconclusive, HCMV antiviral -85 (no result: Pf growth 96h)
CC1CCN(C(=O)c2cc3nc(-c4ccccc4)cc(-c4ccccc4)n3n2)CC1	Pf growth 96h 6.57µM (no result: Pf growth 48h)
CS(=O)(=O)N(CC(=O)N1CCN(Cc2ccccc2)CC1)c1cccc(F)c1	none
Cc1nn(Cc2ccc(Cl)cc2)c(C)c1NC(=O)c1cc(-c2ccco2)on1	Pf growth 48h inconclusive, Sm TGR block inconclusive
Cc1ccc[n+](/C(C(=S)NCc2ccco2)=C(/[O-])c2ccccc2Cl)c1	Giardia FBPA inh inconclusive, Pf growth 96h inconclusive, Sm TGR block 31.6µM (no result: Pf growth 48h)
O=C(O)[C@@H]1[C@H]2C[C@H]3c4[nH]c5ccccc5c4CCN3C[C@@H]2CC[C@@H]1O	Pf growth 48h inconclusive, Pf growth 96h 7.4µM (no result: Giardia FBPA inh)
COc1ccc(NC(C)=O)cc1NC(C)C(=O)Nc1cc(C(F)(F)F)ccc1N1CCOCC1 (centres undefined)	Pf growth 48h 3.7µM, Pf growth 96h inconclusive
COc1cccc([C@@H]2Oc3ccc(Br)cc3C(=O)[C@H]2OC(=O)Nc2cc(OC)c(OC)c(OC)c2)c1	none (no result: Pf growth 48h, HCMV antiviral, Pf growth 96h, Sm TGR block)
CC(C)C(C)/C=C/C(C)C1CCC2C3=CCC4CC(=O)CC[C@@]4(C)C3CC[C@]21C (some centres undefined)	none (no result: Pf growth 48h, HCMV antiviral, Pf growth 96h, Sm TGR block)
COC(=O)c1ccccc1NC(=O)CN(c1ccccc1OC)S(C)(=O)=O	none (no result: Giardia FBPA inh, Pf growth 48h, Pf growth 96h)
COc1cc(C(=O)Nc2nccs2)ccc1OCc1c(C)noc1C	Pf growth 48h inconclusive
CC(OC(=O)CN1C(=O)c2ccccc2C1=O)C(=O)NC1(C#N)CCCCC1 (centres undefined)	none (no result: Giardia FBPA inh)
CC(=O)Oc1cccc(N2C(=O)C3C4C=CC(CC4)C3C2=O)c1 (centres undefined)	Sm TGR block 45µM (no result: Pf growth 48h, HCMV antiviral)
COc1ccc(C(=O)NC(=S)Nc2ccc(CN3CCOCC3)cc2)cc1OC	Sm TGR block 20µM
CN(Cc1cccc(F)c1)C(=O)c1cc(S(=O)(=O)N2CCOCC2)ccc1N1CCCC1	Pf growth 48h inconclusive, Pf growth 96h inconclusive (no result: Giardia FBPA inh)
CCCCn1c(-c2csc3c2CCC(C)C3)n[nH]c1=S (centres undefined)	Pf growth 48h 0.93µM, HCMV antiviral -61
CC1CC(C)CN(C(=O)/C=C/c2ccc(S(=O)(=O)N3CCOCC3)cc2)C1 (centres undefined)	Pf growth 48h 9.3µM, Pf growth 96h 5.2µM (no result: Giardia FBPA inh)
COC(=O)c1ccc(C(NC(=O)OCc2ccccc2)/C(I)=C/[C@@H](C)C(=O)NCc2ccncc2)cc1 (some centres undefined)	none (no result: Pf growth 48h, HCMV antiviral, Pf growth 96h, Sm TGR block)
O=S(=O)(Nc1cccc2cccnc12)c1ccc(S(=O)(=O)N2CCCC2)cc1	Giardia FBPA inh inconclusive, Pf growth 48h 10.4µM, HCMV antiviral -85.9, Pf growth 96h inconclusive
C=C1CCN(C(CC(C)C)C(=O)NCc2ccc(Cl)cc2)S(=O)(=O)c2ccccc21 (centres undefined)	none (no result: Pf growth 48h, HCMV antiviral, Pf growth 96h, Sm TGR block)
CCCCNC(=O)Cn1nc(Cc2ccncc2)c2ccccc2c1=O	HCMV antiviral -62, Pf growth 96h 9.3µM
COc1ccccc1Cn1c(=S)[nH]c2cc(C(=O)NCCCN3CCOCC3)ccc2c1=O	Giardia FBPA inh inconclusive, Pf growth 48h inconclusive
CC(=O)Oc1ccc2ccccc2c1C(NC(=O)Cc1ccccc1)c1ccccc1Cl (centres undefined)	Pf growth 48h 2.6µM
COC(=O)c1cc(NC(=O)c2cc(C(C)(C)C)nn2Cc2ccc(F)cc2)ccc1N1CCOCC1	Pf growth 48h 6.6µM
O=C(NC(=S)NCCCN1CCOCC1)c1cccc2ccccc12	Pf growth 48h inconclusive, Pf growth 96h 6.6µM
COc1ccc(Nc2nc(N3CCCC3)c3ccccc3n2)cc1	Pf growth 48h 3.3µM
CCOc1ccc(/C=C2/Sc3ccc(C(=O)N4CCOCC4)cc3N(C)C2=O)cc1OC	Pf growth 48h 9.3µM (no result: Giardia FBPA inh)
CC1=C(/C=C/C(=C/C=C/C(C)=C/C(=O)O)c2ccc(C)cc2)C(C)(C)CCC1	none (no result: Pf growth 48h, HCMV antiviral, Pf growth 96h, Sm TGR block)
COCCN1Cc2cccc(C(=O)NCCc3ccccc3)c2C1=O	none
CC[C@@H]1[C@H]2CCCC(=O)N3CC[C@@H](C[C@@H]1OC(=O)Nc1ccccc1)[C@@H]23	Pf growth 48h inconclusive, Pf growth 96h 2.3µM
CCOC(=O)C1=C(C)OC(N)=C(C#N)C1c1ccoc1 (centres undefined)	Sm TGR block 32µM
Fc1ccccc1-c1nc(-c2ccccc2)oc1NC1CCCCC1	none (no result: Pf growth 48h, HCMV antiviral, Pf growth 96h, Sm TGR block)
Cc1ccc(-c2noc(CNC(=O)COc3cc(C)c(Br)c(C)c3)n2)cc1	none (no result: Giardia FBPA inh, Pf growth 48h, Pf growth 96h)
COc1ccc(C2CC(=O)CCN2S(=O)(=O)c2ccc(F)cc2)cc1 (centres undefined)	none (no result: Giardia FBPA inh, Pf growth 48h, Pf growth 96h, Sm TGR block)
COc1cccc(C(=O)CC2(O)C(=O)Nc3ccc(Cl)cc32)c1 (centres undefined)	none (no result: Giardia FBPA inh, Pf growth 48h, Pf growth 96h)
Cc1ccccc1-c1nc(CS(=O)CC(=O)NCCc2ccc(Cl)cc2)c(C)o1 (centres undefined)	Sm TGR block 28µM (no result: Giardia FBPA inh)
CCCCc1nc2c(c3c1C[C@H](C)OC3)CN(C(=O)NCCCC(=O)OCC)CC2	none (no result: Pf growth 48h, HCMV antiviral, Pf growth 96h, Sm TGR block)
O=C(COc1ccc(C(=O)NCCc2ccccc2)cc1)Nc1ccccc1	Pf growth 96h 4.15µM
Cc1cc2c(cc1S(=O)(=O)CCC(=O)N1CCC(C)CC1)OCC(=O)N2	none (no result: Giardia FBPA inh, Pf growth 48h, Pf growth 96h)
C[C@@H]1COC(=O)[C@H](Cc2ccc(F)cc2)CC/C=C\C[C@@H](CC(=O)NCCO)C(=O)N1	none (no result: Giardia FBPA inh, Pf growth 48h, Pf growth 96h, Sm TGR block)
Cc1cccc(Nc2cc3[nH]c(-c4ccccc4)cc3cn2)c1	none (no result: Giardia FBPA inh, Pf growth 48h, Pf growth 96h, Sm TGR block)
CCO[C@@H]1OC(C(=O)NC2CC2)=C[C@H](c2ccc(C(F)(F)F)cc2)[C@H]1CCCO	none
CCCC(=O)NC1CCc2cc(OC)c(OC)c(OC)c2-c2ccc(OC)c(=O)cc21 (centres undefined)	HCMV antiviral -91.3 (no result: Giardia FBPA inh, Pf growth 48h, Pf growth 96h, Sm TGR block)
CCN(c1ccccc1)S(=O)(=O)c1cccc(C(=O)NCC(c2ccc(OC)cc2)N2CCCCC2)c1 (centres undefined)	none (no result: Giardia FBPA inh, Pf growth 48h, Pf growth 96h, Sm TGR block)
CN(Cc1ccccc1OCCO)CC1CCCN(CCc2ccc(Cl)cc2)C1 (centres undefined)	Pf growth 48h inconclusive, Pf growth 96h inconclusive
CC(C(=O)NC(=O)NC1CCCCC1)N1CCN(c2ccc(O)cc2)CC1 (centres undefined)	Pf growth 48h inconclusive, Pf growth 96h 17µM (no result: Giardia FBPA inh)
O=C(N/N=C\c1cn(-c2ccccc2)nc1-c1ccccc1)c1ccc(Br)o1	Pf growth 48h 9.3µM, Pf growth 96h 4.1µM
S=C(NCc1cccs1)Nc1cccc(Cl)c1Cl	HCMV antiviral -79, Sm TGR block inconclusive
CC1(C(=O)NCc2ccccc2)CN(S(C)(=O)=O)CC(=O)N1CCCn1ccnc1 (centres undefined)	none (no result: Giardia FBPA inh, Pf growth 48h, Pf growth 96h, Sm TGR block)
CCc1ccc(NC(=O)c2noc3c2CCCCC3)cc1	Pf growth 96h 3.7µM
CN1CCSc2ccc(C(=O)NCc3cccc(F)c3)cc21	Pf growth 96h 9.3µM
COc1ccccc1N(C)S(=O)(=O)c1ccc(C(=O)OCC(=O)Nc2cc(C)on2)cc1	HCMV antiviral inconclusive
CCN1C(=O)[C@@H]2Cc3c([nH]c4ccccc34)C(c3ccc(OC)cc3)N2C1=S (some centres undefined)	Pf growth 48h 15µM, Pf growth 96h inconclusive (no result: HCMV antiviral)
O=C(c1ccco1)N1CCN(C2CC(=O)N(c3ccc(F)c(Cl)c3)C2=O)CC1 (centres undefined)	Sm TGR block 20µM
